# Hits are enriched below; roughly 3.1% of the tested compounds scored in any of these assays.
# OvCa metastasis: blocks SKOV3ip1 adhesion and invasion in omental model; Potency, µM (highest dose often 45.8 µM), inactives show top-dose activity change, negative = inhibition, usual class: inhibitors; SKOV3ip1-GFP adhesion/invasion on 3D omental model, fluorescence; AID 1963576; 0.1% of 46,000 active;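 note: potency is the fitted concentration of half-maximal effect; plate controls were DMSO wells for no effect and tomatine positive control wells for full effect; nearly all actives have a fitted effect of over 65% in size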
#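 qHTS, 4-pt dose (0.36-46 umol/L); SKOV3ip1-GFP, 1,200 cells/well, no FBS; primary omental fibroblast/mesothelial co-culture 48 h pre-grown; 2 h RT + 16 h 37 C; PBS wash, 4% PFA; GFP count 488/509 nm.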
# S16 F2sN tox: S16 Schwann cell cytotoxicity. S16 Pmp22-F2sN Schwann cells viability, CellTiter-Glo, 24 h. Potency, µM (series often up to 57.5 µM), without a hit: top-dose activity change, negative = cytotoxicity, usual class: cytotoxic. 0.48% of 43,000 active. AID 1508642; note: potency is the fitted concentration of half-maximal effect; % is set by controls: 0 for no effect and ±100 for the full control effect; nearly all actives have a fitted effect of over 65% in size
#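 Used to flag compounds lowering reporter output through toxicity, this quantitative HTS measures ATP-based CellTiter-Glo luminescence in S16 Pmp22-F2sN Schwann cells after 24 h compound exposure at 37C.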
# p53null 32C kill: selectivity test: cytotoxicity in p53 null cells, permissive temperature | AID 903 | 0.62% of 55,000 active | Potency, µM (titrated, usually from 46.1 µM), without a hit: at the highest dose activity change, negative = cytotoxicity, usual class: cytotoxic | H1299-neo p53 null cells, ATP luminescence, 24 h, 32C;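 note: potency is the fitted concentration of half-maximal effect; 0% = DMSO only and -100% = full killing by 100 µM tamoxifen; nearly all actives have a fitted effect of over 55% in size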
#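 AC50 values derive from Hill modelling of qHTS concentration-response data (up to 46 uM) in H1299-neo cells. Cells were treated 24 h at 32C following overnight attachment at 37C; viability was read as cellular ATP.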
# mTORC1 inh: inhibitors of mTORC1 signaling in Tsc2-/- p53-/- MEF cells; Tsc2-/- p53-/- MEF, phospho-rpS6 immunofluorescence/PI, 24 h; Potency, µM (highest dose often 38.3 µM), for inactives: at the highest dose activity change, negative = inhibition, hits mostly inhibitors; 0.78% of 44,000 active;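 note: potency is the fitted concentration of half-maximal effect; plate controls were DMSO for no effect and rapamycin for full effect; nearly all actives have a fitted effect of over 50% in size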
#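 Cell-based qHTS: Tsc2-/- p53-/- MEF, 24 h cpd, 37 °C; fix/perm, anti-phospho-S6 Alexa-488 + PI; Acumen 488 nm scan; pS6/PI ratio, % positive cells; rapamycin 7.5 nM = inhibition ref; PI count = viability.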
# PMP22 txn prim: modulators of PMP22 gene transcription in S16 Schwann cells; S16 Pmp22-F2sN Schwann cells, FLuc/NLuc coincidence luminescence, 24 h; Potency, µM (doses to about 57.5 µM), without a hit: top-dose activity change, negative = inhibition, usual class: inhibitors; 2% of 43,000 active; active = clear falling dose curves in both reporters; inconclusive = both reporters move, but less clearly or upward; inactive = either reporter flat; the % is the NLuc reporter signal; note: potency is the fitted concentration of half-maximal effect; % is set by controls: 0 for no effect and ±100 for the full control effect
#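 Luminescent read-out of sequential FLuc and NLuc signals from a reporter embedded in the Pmp22 3' UTR of S16 Schwann cells, taken after 24 h compound exposure at 37C; compounds reducing both signals score as inhibitors of expression.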
# p53null 39C kill: p53 null cell cytotoxicity, nonpermissive temperature; Potency, µM (series often up to 46.1 µM), without a hit: top-dose activity, negative = cell killing, actives largely listed as cytotoxic; 0.97% of 55,000 active; H1299 p53-null (neo) cells, 39C, ATPlite viability, 24 h; AID 904;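 note: potency is the fitted concentration of half-maximal effect; 0% = DMSO only and -100% = full killing by 100 µM tamoxifen; nearly all actives have a fitted effect of over 50% in size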
#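 Concentration-response (up to 46 uM) was run for 24 h at the nonpermissive 39C on H1299-p53A138V or H1299-neo cells. ATP content was measured with ATPlite luminescence. AC50 values were Hill-modeled after normalizing between DMSO and 100 uM tamoxifen killing.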
# NLuc saturating: NanoLuc enzyme inhibition artifact for PMP22 screen | shares compounds with PMP22 txn prim | Secreted NLuc enzyme (filtered S16 cell medium), Nano-Glo luminescence | Potency, µM (highest dose often 57.5 µM), for the others: at the highest dose activity change, negative = inhibition, most hits filed as inhibitors | 4% of 690 active | AID 1508638; note: potency is the fitted concentration of half-maximal effect; % is set by controls: 0 for no effect and ±100 for the full control effect
# NLuc Km counter: NanoLuc inhibition at Km substrate, PMP22 artifact check | shares compounds with PMP22 txn prim | secreted NLuc enzyme, coelenterazine luminescence, Km conditions | Potency, µM (top dose mostly 57.5 µM), without a hit: at the top dose activity change, negative = inhibition, hits mostly inhibitors | 5% of 690 active | AID 1508639; note: potency is the fitted concentration of half-maximal effect; % is set by controls: 0 for no effect and ±100 for the full control effect
# FLuc counter: inhibits firefly luciferase, PMP22 counter-screen | shares compounds with PMP22 txn prim | purified P. pyralis FLuc, luminescence, 10 min | Potency, µM (doses to about 57.5 µM), for the others: at the highest dose activity, negative = inhibition, most hits filed as inhibitors | 690 tested, under 10 active; note: % of control where 0% means no effect
# Target sequence (P08659 whole entry, looked up): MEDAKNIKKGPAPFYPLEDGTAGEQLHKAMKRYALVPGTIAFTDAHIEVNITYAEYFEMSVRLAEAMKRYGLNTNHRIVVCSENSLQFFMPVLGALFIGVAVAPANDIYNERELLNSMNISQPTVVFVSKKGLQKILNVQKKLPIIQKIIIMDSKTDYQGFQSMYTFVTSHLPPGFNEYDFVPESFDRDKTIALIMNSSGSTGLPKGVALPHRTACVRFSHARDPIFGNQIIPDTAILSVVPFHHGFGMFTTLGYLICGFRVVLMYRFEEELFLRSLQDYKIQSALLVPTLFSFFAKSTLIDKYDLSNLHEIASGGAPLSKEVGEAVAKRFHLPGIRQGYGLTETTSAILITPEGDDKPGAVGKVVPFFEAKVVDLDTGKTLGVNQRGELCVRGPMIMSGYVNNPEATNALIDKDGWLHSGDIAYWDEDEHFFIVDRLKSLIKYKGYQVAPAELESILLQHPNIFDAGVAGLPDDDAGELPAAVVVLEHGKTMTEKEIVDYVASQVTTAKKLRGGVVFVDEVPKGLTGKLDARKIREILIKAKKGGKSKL
# S16 viab conf: confirmation of cytotoxicity in S16 Pmp22-F2sN Schwann cells (luciferase reporters placed in the Pmp22 gene). S16 Schwann cells viability, CellTiter-Glo ATP luminescence, 24 h. Potency, µM (doses to about 57.5 µM), for inactives: top-dose activity change, negative = viability loss, hits mostly cytotoxic. 7% of 690 active. shares compounds with PMP22 txn prim; note: potency is the fitted concentration of half-maximal effect; % is set by controls: 0 for no effect and ±100 for the full control effect
# PMP22 txn cnf: confirmation of modulators of PMP22 gene transcription in S16 cells; shares compounds with PMP22 txn prim; S16 Schwann cells Pmp22-F2sN, dual luciferase, 24 h; 22% of 690 active; Potency, µM (titrated, usually from 57.5 µM), for inactives: at the top dose activity change, negative = inhibition, most hits filed as inhibitors; AID 1508646; active = clear falling dose curves in both reporters; inconclusive = both reporters move, but less clearly or upward; inactive = either reporter flat; the % is the FLuc reporter signal; note: potency is the fitted concentration of half-maximal effect
# PMP22 prot conf: rat PMP22 protein level modulation, confirmatory | shares compounds with PMP22 txn prim | S16 Schwann cells Pmp22-HiBiT, luminescence, 48 h | Potency, µM (highest dose often 27.9 µM), inactives show at the top dose activity change, negative = inhibition, actives largely listed as inhibitors | 95 tested, under 10 active | AID 1508647
# * marks the source's active call; other numbers are inactive results; i = inactive; ? = inconclusive; . = not tested or not shown. Unless noted, calls come from the whole dose curve; as a rule, active = well fitted curve in the direction sought with a large enough effect; inconclusive = small, poorly fitted or top-dose-only effect, or another doubt; inactive = no such curve, though single readings can be large; an effect the other way counts as inactive or inconclusive.
SMILES,OvCa metastasis,S16 F2sN tox,p53null 32C kill,mTORC1 inh,PMP22 txn prim,p53null 39C kill,NLuc saturating,NLuc Km counter,FLuc counter,S16 viab conf,PMP22 txn cnf,others
CC(=O)Nc1ccc(NC(=O)CN(C)S(=O)(=O)c2ccc3c(c2)CCCC(=O)N3)cc1,i,-17%,5%,6%,9%,-14%,.,.,.,.,.,
CCCCN(C)CCCNC(=O)C1CCN(S(=O)(=O)CC)CC1,?,6%,-6%,6%,-9%,-2%,.,.,.,.,.,
CCN(CC)CCNC(=O)c1cc(-c2ccc(Br)s2)nc2ccccc12,10µM*,32µM*,18%,?,20µM*,25µM*,-13%,?,-16%,?,17µM*,PMP22 prot conf=-2%
Cc1ccc(CNC(=O)c2ccc(NC(=O)c3nsc4ccccc34)cc2)cc1,-8%,2%,-14%,7%,-16%,-23%,.,.,.,.,.,
Cc1ncc(CO)c2c1Oc1nc(-c3ccccc3)nc(SCC(=O)N3CCCCC3)c1C2,7%,1%,3%,-2%,12µM*,-22%,-5%,1%,2%,?,?,
COc1ccc(CNC(=O)C2CCCN(c3nnc(C)c4c(C)n(-c5ccc(C)cc5)nc34)C2)cc1 (stereo not given),-29%,?,-1%,-14%,17µM*,3%,?,?,-4%,?,?,
Cc1cc(C)c(S(=O)(=O)NCC(c2ccco2)S(=O)(=O)c2ccccc2)c(C)c1 (stereo not given),-14%,-10%,15%,-5%,-26%,29%,.,.,.,.,.,
Cc1nc(-c2ccc(S(=O)(=O)Nc3ccc(C)c(N(C)C)c3)cc2)co1,8%,-15%,16%,-7%,?,0%,.,.,.,.,.,
COc1ccccc1CCNC(=O)C1CCN(c2nc3ccccc3nc2C(F)(F)F)CC1,i,?,-1%,4%,-17%,-18%,.,.,.,.,.,
CCOc1ccc(CN2CCc3nc(N4CCN(c5ccccc5OC)CC4)ncc3C2)cc1OC,-2%,-8%,9%,0%,17µM*,20%,-2%,0%,-1%,-11%,-41%,
CC(=O)c1ccc(NS(=O)(=O)c2cc(-c3cc(C)no3)ccc2C)cc1,3%,?,-9%,-13%,?,19%,.,.,.,.,.,
